Data from PubChem BioAssay (NCI).
About 83,000 compounds went through this panel and 20% of them were active in at least one assay; those are over-represented in the sample as a whole.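 Negative percent growth values reflect cell death: -40 means 40% of the cells present at the start died, and -100 means all died.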 The source made the active and inactive calls. How the source made its calls: active means growth percent below 10; inactive means the rest.

What was measured:
Assay in all cases: NCI-60 one-dose screen, 48 h (100 = growth as untreated, 0 = no growth, -100 = all killed)
Conditions in all cases: 10 µM unless noted
T-47D breast = system: T-47D breast
BT-549 breast = system: BT-549 breast
MDA-MB-435 melanoma = system: MDA-MB-435 melanoma
SW-620 colon = system: SW-620 colon
MCF7 breast = system: MCF7 breast
HCT-116 colon = system: HCT-116 colon
HCC-2998 colon = system: HCC-2998 colon
KM12 colon = system: KM12 colon

Measured: growth

C[C@@H]1CCCCCCCCC[C@H](O)C(=O)C[C@@H](SC[C@@H](O)C(=O)O)C(=O)O1
inactive: T-47D breast 75.8% | BT-549 breast 91.8% | MDA-MB-435 melanoma 103% | SW-620 colon 103% | MCF7 breast 33.9% | HCT-116 colon 54.5% | HCC-2998 colon 109% | KM12 colon 95.8%

CC(=O)OCCCCCCn1c2ccccc2c2c3c(c4c5ccccc5n(C)c4c21)C(=O)N(O)C3=O
inactive: T-47D breast 42.9% | BT-549 breast 69.2% | MDA-MB-435 melanoma 75.9% | SW-620 colon 76.4% | MCF7 breast 30.4% | HCT-116 colon 48.6% | HCC-2998 colon 76% | KM12 colon 68.8%

c1ccc(CN2C(c3ccccc3)=Nc3ccccc3C2c2c[nH]c3ccccc23)cc1 (stereo not given)
inactive: T-47D breast 27.8% | BT-549 breast 96.3% | MDA-MB-435 melanoma 39.2% | SW-620 colon 27.1% | MCF7 breast 23.5% | HCT-116 colon 14.3% | HCC-2998 colon 41.8% | KM12 colon 56.8%

C/C(=N/NC(N)=S)C(=O)O
inactive: T-47D breast 28.6% | BT-549 breast 102% | MDA-MB-435 melanoma 85.8% | SW-620 colon 77.6% | MCF7 breast 26.2% | HCT-116 colon 10.6% | HCC-2998 colon 94.3% | KM12 colon 109%

COc1ccc2c(c1)c(-c1nc(-c3cn(C)c4ncccc34)cs1)cn2CCCN1CCCCC1
active: SW-620 colon -22.9% | HCT-116 colon -93.2%
inactive: T-47D breast 64% | BT-549 breast 80.5% | MDA-MB-435 melanoma 26% | MCF7 breast 34% | HCC-2998 colon 102% | KM12 colon 57.4%

Cc1ccc(S(=O)(=O)Nc2ccc(-c3cc(-c4cccc(F)c4)c(C#N)c(=O)[nH]3)cc2)cc1
inactive: T-47D breast 41.9% | BT-549 breast 74.7% | MDA-MB-435 melanoma 96.3% | SW-620 colon 73.5% | MCF7 breast 16.9% | HCC-2998 colon 104% | KM12 colon 72.9%
active: HCT-116 colon 8.61%

C=C(C)[C@@H]1CC[C@]2(C(=O)O)CC[C@]3(C)[C@H](CC[C@@H]4[C@@]5(C)C/C(=C/c6ccc(OC)cc6)C(=O)C(C)(C)[C@@H]5CC[C@]43C)[C@@H]12
inactive: T-47D breast 13.3% | BT-549 breast 26.2% | MDA-MB-435 melanoma 30.3% | SW-620 colon 21.9% | HCC-2998 colon 21.7% | KM12 colon 21.3%
active: MCF7 breast 5.66% | HCT-116 colon 5.84%

C=C(C)[C@@H]1CC[C@]2(CN)CC[C@]3(C)[C@H](CC[C@@H]4[C@@]5(C)CCC(=O)NC(C)(C)[C@@H]5CC[C@]43C)[C@@H]12
inactive: T-47D breast 53.9% | BT-549 breast 80.8% | MDA-MB-435 melanoma 92.7% | SW-620 colon 75.9% | MCF7 breast 41.5% | HCT-116 colon 11.7% | HCC-2998 colon 97.7% | KM12 colon 81%

COc1cc(/C=C/c2cc(/C=C/c3ccc(O)c(OC)c3)n(-c3ccc(Cl)cc3)c(=O)n2)ccc1O
inactive: T-47D breast 86% | BT-549 breast 66.9% | MDA-MB-435 melanoma 74.9% | SW-620 colon 85.6% | MCF7 breast 47.6% | HCT-116 colon 50.6% | HCC-2998 colon 104% | KM12 colon 77%

COc1cccc(-c2nn(-c3ccccc3)cc2-c2ccnc(NCCCNS(=O)(=O)c3ccc(C(F)(F)F)cc3)c2)c1
active: T-47D breast -2.76%
inactive: BT-549 breast 36.6% | MDA-MB-435 melanoma 27.1% | SW-620 colon 47.7% | MCF7 breast 16.9% | HCT-116 colon 22.9% | HCC-2998 colon 20% | KM12 colon 23.8%

COC(=O)C(N)CSC(c1ccccc1)(c1ccccc1)c1ccccc1 (stereo not given)
inactive: T-47D breast 23.9% | BT-549 breast 54.6% | SW-620 colon 21.1% | MCF7 breast 13.1% | HCT-116 colon 15.7% | HCC-2998 colon 12.9% | KM12 colon 17.6%
active: MDA-MB-435 melanoma -58.7%

Cn1cc(-c2nc(-c3cn(C)c4ncccc34)cs2)c2ccccc21
inactive: T-47D breast 42% | BT-549 breast 48.3% | SW-620 colon 27% | MCF7 breast 15.9% | HCT-116 colon 14.6% | HCC-2998 colon 67.4% | KM12 colon 22.5%
active: MDA-MB-435 melanoma -18.6%

CC1(C)C(=O)/C(=C\c2cccnc2)C[C@]2(C)[C@H]3CC[C@@H]4[C@@H](C(=O)/C=C/c5ccncc5)CC[C@@]4(C)[C@]3(C)CC[C@@H]12
active: BT-549 breast 8.03% | MDA-MB-435 melanoma -11.4% | SW-620 colon 8.95% | HCT-116 colon -86.9% | KM12 colon -20.9%
inactive: T-47D breast 16.9% | MCF7 breast 26.2% | HCC-2998 colon 59.7%

Clc1ccc2c(NCCNc3nc(-c4ccccc4)cc(-c4ccccc4)n3)ccnc2c1
inactive: BT-549 breast 75.1%
active: T-47D breast -59.7% | MDA-MB-435 melanoma -82.6% | SW-620 colon -53.7% | MCF7 breast -68.7% | HCT-116 colon -69.9% | HCC-2998 colon -28.7% | KM12 colon 5.29%

C=C1C(=O)O[C@H]2[C@H]1CC/C(COC(=O)N[C@H](Cc1c[nH]c3ccccc13)C(=O)OC)=C\CC[C@@]1(C)O[C@@H]21
active: T-47D breast -45.3% | SW-620 colon -1.92% | HCT-116 colon -58.2%
inactive: BT-549 breast 26.4% | MDA-MB-435 melanoma 54.8% | MCF7 breast 14.7% | HCC-2998 colon 101% | KM12 colon 92.6%
